Assay outcomes (PubChem BioAssay)
KB-V1 cytotox: kills drug-selected multidrug resistant KB-V1 cells. KB-V1 MDR cells viability, CellTiter-Glo, 72 h. Potency, µM (series often up to 46.1 µM), most hits filed as cytotoxic. actives 3.4% (n = 400,000). AID 1347076; note: nearly all actives have a fitted effect of over 60% in size
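Cytotoxicity via CellTiter-Glo luminescence after 72 h compound exposure at 37 degrees C. Cells: drug-selected KB-V1 line, DMEM phenol-red free plus 10% FBS. Compounds tested at multiple concentrations; normalized data fitted to concentration-effect curves.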
HT1080 IDH1KD tx: kills HT-1080 cells with IDH1 knockdown. HT-1080 IDH1 knockdown viability, ATP luminescence, 48 h. Potency, µM (doses to about 46.1 µM), for the others: at the top dose activity, negative = toxicity, usual class: cytotoxic. actives 2% (n = 360,000). AID 686971;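 note: 0% = DMSO wells and -100% = cell-free medium wells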
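Using the IDH1-knockdown HT-1080 line run in the same batch and compound series as the NT line, viability after 48 h at 37 °C was determined by CellTiter-Glo luminescence and expressed as % activity.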
KB-3-1 cytotox: kills parental KB-3-1 adenocarcinoma cells | actives 1.4% (n = 400,000) | KB-3-1 viability, CellTiter-Glo ATP luminescence, 72 h | AID 1347075 | Potency, µM (titrated, usually from 46.1 µM), most hits filed as cytotoxic; note: nearly all actives have a fitted effect of over 60% in size
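Using CellTiter-Glo luminescence, growth of non-resistant KB-3-1 adenocarcinoma cells is assessed 72 h after pin-tool compound addition at 37 °C. Normalized responses across the concentration series yield fitted curves.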
HT1080NT lethal: kills 2HG-producing HT-1080-NT fibrosarcoma cells | actives 1.6% (n = 360,000) | Potency, µM (series often up to 46.1 µM), for the others: top-dose activity, negative = less viability, hits mostly cytotoxic | HT-1080-NT fibrosarcoma viability, CellTiter-Glo ATP luminescence, 48 h;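 note: NT is the 2HG producing partner of a matched IDH1 knockdown line; 0% = DMSO-treated cells and -100% = media-only wells without cells; nearly all actives have a fitted effect of over 55% in size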
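HT-1080-NT fibrosarcoma cells (2HG-overproducing), 750 cells/well in RPMI with 5% FBS, dosed after 2 h and incubated 48 h at 37C. CellTiter-Glo luminescence normalized to DMSO and no-cell wells; concentration-response curves fitted and classed.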
Starred values were filed as active, the others as inactive. This is a sample that favours compounds with a hit; in the whole collection about 5.7% have one here. Calls come from the whole dose curve; as a rule, active = well fitted curve in the direction sought with a large enough effect; inconclusive = small, poorly fitted or top-dose-only effect, or another doubt; inactive = no such curve, though single readings can be large; an effect the other way counts as inactive or inconclusive. Unless noted, % is set by controls: 0 for no effect and ±100 for the full control effect; potency is the fitted concentration of half-maximal effect.

For CCCCn1c(SCC(=O)Nc2nnc(C(C)C)s2)nc2c1c(=O)n(C)c(=O)n2C the results were KB-V1 cytotox 2.3µM*, HT1080 IDH1KD tx 9%, KB-3-1 cytotox inconclusive and HT1080NT lethal 9%.
Screening Cc1ccc(NC(=O)C2CCCN(c3ncnc4onc(C)c34)C2)c(Cl)c1 (stereo not drawn) returned KB-V1 cytotox inconclusive and KB-3-1 cytotox 2.6µM*.
For CNc1ccc2ncc(-c3ccc(OC)c(OC)c3)n2n1 the results were KB-V1 cytotox inactive, HT1080 IDH1KD tx inconclusive, KB-3-1 cytotox inactive and HT1080NT lethal 18µM*.
Screening NC(Cc1ccc(C(F)(F)F)cc1)c1csc(Nc2cc(NCc3ccco3)ncn2)n1 (stereo not drawn) returned KB-V1 cytotox inactive, HT1080 IDH1KD tx 16µM*, KB-3-1 cytotox inactive and HT1080NT lethal 23µM*.
Screening CCOC(=O)c1ccc(NC(=O)Nc2nncs2)cc1 returned KB-V1 cytotox 0.33µM*, HT1080 IDH1KD tx 0.92µM*, KB-3-1 cytotox inconclusive and HT1080NT lethal 1.2µM*.
For O=C(O)COc1ccccc1/C=N/NC(=O)c1cc(-c2ccccc2)nc2ccccc12 the results were KB-V1 cytotox inactive, HT1080 IDH1KD tx 1%, KB-3-1 cytotox inactive and HT1080NT lethal 4%.
CC(=O)c1c(C)oc2c1cc(NS(=O)(=O)c1ccc(Cl)c(C)c1)c1ccccc12 was read as KB-V1 cytotox inactive and KB-3-1 cytotox inactive.
Screening COc1ccccc1-c1c(C)nn2c(N3CCN(c4ccc(Cl)cc4)CC3)cc(C)nc12 returned KB-V1 cytotox inactive and KB-3-1 cytotox inactive.
N=C1C(c2nc3ccccc3s2)=C(O)CN1Cc1ccccc1 was read as KB-V1 cytotox inconclusive, HT1080 IDH1KD tx inconclusive, KB-3-1 cytotox 4.1µM* and HT1080NT lethal inconclusive.
O=c1cnnc(N/N=C/c2ccc3c(c2)OCO3)[nH]1 was read as KB-V1 cytotox 7.3µM*, HT1080 IDH1KD tx 0%, KB-3-1 cytotox inconclusive and HT1080NT lethal -2%.
Screening COc1ccccc1/C=C1\S/C(=N/NC(=O)c2cccc(Br)c2)NC1=O returned KB-V1 cytotox inconclusive, HT1080 IDH1KD tx inconclusive, KB-3-1 cytotox 8.2µM* and HT1080NT lethal inconclusive.
For O=C(c1ccc(F)cc1)N1CCN(S(=O)(=O)c2ccc3c(c2)OCCO3)CC1 the results were KB-V1 cytotox inconclusive, HT1080 IDH1KD tx -4%, KB-3-1 cytotox inactive and HT1080NT lethal 1%.
CCCNS(=O)(=O)c1ccc(CCC(=O)NCc2ccco2)cc1 was read as KB-V1 cytotox inactive, HT1080 IDH1KD tx 15%, KB-3-1 cytotox inactive and HT1080NT lethal 20%.
`CCN(CC)CCN1CCN(c2cncc(-c3cccc(N)c3)n2)CC1` gave KB-V1 cytotox inactive, HT1080 IDH1KD tx 3%, KB-3-1 cytotox inactive and HT1080NT lethal 7%.
`O=C(COC(=O)c1cc([N+](=O)[O-])ccc1N1CCOCC1)Nc1ccc(Cl)cc1` gave KB-V1 cytotox inconclusive, HT1080 IDH1KD tx -2%, KB-3-1 cytotox inactive and HT1080NT lethal -18%.
Screening Cc1ccc(CCNC(=O)Cn2ncc3c([nH]c4ccc(C)cc43)c2=O)cc1 returned KB-V1 cytotox inactive and KB-3-1 cytotox inactive.
`CC(C)(C)c1ccc(S(=O)(=O)NNC(=O)c2cc3ccccc3[nH]2)cc1` gave KB-V1 cytotox inactive, HT1080 IDH1KD tx 21µM*, KB-3-1 cytotox inactive and HT1080NT lethal 21µM*.
Screening Cc1nc2cc(OCc3cc(C(=O)NC(C)c4cnn(C)c4)no3)ccc2s1 (stereo not drawn) returned KB-V1 cytotox 10µM*, HT1080 IDH1KD tx -8%, KB-3-1 cytotox inactive and HT1080NT lethal 0%.
Cc1cc(=O)n2[nH]c(NCc3ccc(F)cc3)nc2n1 was read as KB-V1 cytotox inconclusive and KB-3-1 cytotox inactive.
`O=C1/C(=C/c2ccc(F)cc2)Oc2cc(OC(=O)N3CCOCC3)ccc21` gave KB-V1 cytotox inactive, HT1080 IDH1KD tx 11%, KB-3-1 cytotox inactive and HT1080NT lethal 12%.
COc1ccc(-c2nc3ccc(C)cn3c2Cc2ccccc2)cc1OC was read as KB-V1 cytotox inactive, HT1080 IDH1KD tx inconclusive, KB-3-1 cytotox inactive and HT1080NT lethal inconclusive.
For COc1ccc(NC(=O)C2Cc3c(-c4ccc(NC(C)=O)cc4)ccnc3O2)cc1 (stereo not drawn) the results were KB-V1 cytotox inactive, HT1080 IDH1KD tx -22%, KB-3-1 cytotox inactive and HT1080NT lethal -13%.
COc1ccc2c(C)c(CC(=O)NCCc3ccc(Cl)cc3)c(=O)oc2c1C was read as KB-V1 cytotox inactive and KB-3-1 cytotox inactive.
`O=C(Nc1cc(Cl)ccc1-n1cncn1)c1ccc([N+](=O)[O-])o1` gave KB-V1 cytotox inconclusive, HT1080 IDH1KD tx -22%, KB-3-1 cytotox 13µM* and HT1080NT lethal -22%.
Screening COc1ccc(-c2cc(NCc3ccc(C)cc3)n3cnnc3n2)cc1 returned KB-V1 cytotox inactive and KB-3-1 cytotox inactive.
Screening COC(=O)c1ccc(C(=O)NC2CCCc3c2cnn3-c2cc(F)cc(F)c2)nc1 (stereo not drawn) returned KB-V1 cytotox 10µM*, HT1080 IDH1KD tx 16µM*, KB-3-1 cytotox inconclusive and HT1080NT lethal inconclusive.
Screening C(=N\NC1=Nc2cccc3cccc1c23)/c1ccccc1 returned KB-V1 cytotox inactive, HT1080 IDH1KD tx -5%, KB-3-1 cytotox inactive and HT1080NT lethal -2%.
`COc1ccc(S(=O)(=O)NCc2cccnc2)cc1` gave KB-V1 cytotox inactive, HT1080 IDH1KD tx 1%, KB-3-1 cytotox inactive and HT1080NT lethal -5%.
Screening COc1ccc(-c2nc3ccc(C)cn3c2Cc2cccc(Cl)c2)cc1OC returned KB-V1 cytotox inconclusive, HT1080 IDH1KD tx 18µM*, KB-3-1 cytotox inactive and HT1080NT lethal inconclusive.
For CCc1ccc(-c2cc(C(F)(F)F)n3nc(C(=O)Nc4cnn(Cc5ccc(C)cc5)c4)cc3n2)s1 the results were KB-V1 cytotox 3.7µM*, HT1080 IDH1KD tx 3.2µM*, KB-3-1 cytotox inactive and HT1080NT lethal inconclusive.
`CCCSCCCNC(=O)c1sc2nc(C)cc(C)c2c1-n1cccc1` gave KB-V1 cytotox inactive and KB-3-1 cytotox inactive.
Screening CCn1ccc2c(OCC(=O)Nc3ccc(C(C)=O)cc3)cccc2c1=O returned KB-V1 cytotox inactive and KB-3-1 cytotox inactive.
`Cc1sc2ccccc2[n+]1Cc1ccccc1` gave KB-V1 cytotox inactive and KB-3-1 cytotox inactive.
CC(=O)Nc1ccc2nc(NC(=O)c3ccc([N+](=O)[O-])o3)sc2c1 was read as KB-V1 cytotox 16µM*, HT1080 IDH1KD tx 5.2µM*, KB-3-1 cytotox 9.2µM* and HT1080NT lethal inconclusive.
